Assay: E. coli DRC41 culture turbidity changes, primary screen, E. coli filamentation inducer project, strain DRC41, OD650, 48 h (AID 1152);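 further: E. coli MC1000 strain DRC41 lacking acrAB efflux pump and sulA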
Conditions: E. coli DRC41 (acrAB sulA), higher = more signal, called active from +8 up or from −8 down

z-score, inactive:
CN(C)CCCCCCNC(=O)[C@@H]1C[C@@H]2C(=O)N[C@@H](CCCCN)C(=O)N2[C@@H]1c1ccc(O)cc1 0.724
Cc1ccc(N2C(=O)c3ccccc3[C@](C)(C(=O)NCc3ccccc3)[C@@H]2c2ccc(CO)cc2)nc1 0.465
C=C[C@@H](C)[C@@H](OC(=O)Nc1ccc(SC)cc1)c1ccc(OCCO)cc1 -0.707
C=C(/C(=C/C[C@@H](OC(=O)c1ccncc1)c1cccc(OCCO)c1)c1cnc2ccccc2c1)C(C)C 0.172
O=c1cccc(-c2ccco2)o1 -1.13
O=C1C2C=CC(C(O)c3cc(C(F)(F)F)cc(C(F)(F)F)c3)N(Nc3ccccc3F)C2C(=O)N1c1ccccc1 (stereo unspecified) -2.27
O=C(N1CCOCC1)[C@@]1(CCS(=O)(=O)c2ccccc2)N=C(c2ccc(OCCCO)cc2)O[C@H]1c1ccccc1 0.276
COCCCNC(=O)[C@@]1(Sc2ccc(C)cc2)CC(=O)N(C(C)C)[C@@H]1c1ccc(CO)cc1I -0.158
C=C(C)[C@@H]1CC=C(C(O)C2C=CC3C(=O)N(c4ccccc4)C(=O)C3N2Nc2ccc(C#N)cc2)CC1 (stereo partly specified) -2.24
C=C(COC)/C(=C/C[C@@H](OC(=O)c1ccncc1)c1ccccc1OCCO)c1cc(C(=O)OC)ccc1OC 0.132
CC(C)C[C@@H]1NC(=O)[C@@H]2C[C@H](C(=O)NCCCCCC[N+](C)(C)C)[C@H](c3cccc(OCCO)c3)N2C1=O -0.407
O=C1C2C=CC(C(O)c3ccco3)N(Nc3ccccc3)C2C(=O)N1c1ccccc1 (stereo unspecified) -0.292
CCOC(=O)C[C@H]1[C@H](OC(=O)c2ccc(-c3ccccc3)cc2)[C@@H](NC(=O)Cc2ccc(OC)cc2)c2cc(OCCCO)ccc2N1C(=O)Cc1ccc(OC)cc1 1.07
CCOC(=O)C1=CC[C@@H](c2ccccc2)N(S(=O)(=O)c2ccc(C)cc2)[C@H]1c1cccc(OC)c1 -0.999
CN1C=C(C(=O)OCCS(C)(=O)=O)C(C(=O)OCCS(C)(=O)=O)=CC(c2ccc(CO)cc2)=CC1c1cccs1 (stereo unspecified) 0.248
COC(=O)C(CC#Cc1ccc2c(c1)[C@]1(C(=O)N2)[C@H](c2ccc(OCCO)cc2)N2[C@H](c3ccccc3)[C@H](c3ccccc3)OC(=O)[C@H]2[C@@H]1C(=O)N1CCN(c2ncccn2)CC1)C(=O)OC -0.34
